SMILES strings stand for the structures.

This test deals with Calmodulin-1 (Homo sapiens) (UniProt P0DP23). The test is described as follows: CALM1 binders on microarrays, EGTA buffer, profiling panel, biochemical, small-molecule microarray, Cy5-labelled CALM1 (AID 1111).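 Note: labelled calmodulin applied in Tris saline Tween buffer holding calcium plus EGTA and DTT.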 The settings on record: Cy5-CALM1 binding fluorescence, higher = more signal.
In turn, `C=C1C(=O)C=C2CN(C(=O)c3ccccc3)[C@@](Cc3ccc(OC)cc3)(C(=O)OC)[C@@H]12` had a composite z-score of 2.16.

`COC(=O)[C@@]1(Cc2ccc(F)cc2)[C@H]2c3cc(C(=O)N(C)C)n(C)c3C[C@H]2CN1C(=O)c1ccccc1` registered a composite z-score of 1.1.

`COCCCNC(=O)[C@@]1(CCS(=O)(=O)c2ccccc2)COC(c2ccc(OCCCO)cc2)=N1` registered a composite z-score of 2.65. The same measure for `CO[C@H]1O[C@H](CO)[C@@H](OC(=O)Nc2ccc3c(c2)OCO3)[C@H](OC(=O)Nc2ccccc2-c2ccccc2)[C@H]1OC(=O)Nc1ccccc1-c1ccccc1`: 1.54. The same measure for `NC(=O)N1C(=O)C2C(C1=O)C1C=C(CCCO)C2C(C2CC2)N1Cc1sc2ccccc2c1Cl` (stereo unspecified): 1.42; for `C=CC[C@@]1(C(=O)OC)N=C(c2ccc(OCCCO)cc2)O[C@@H]1c1ccccc1N=[N+]=[N-]`: 0.17; for `C=CCC(OC(C)=O)[C@@H]1[C@@H](N(Cc2ccc(-c3ccccc3)cc2)C(=O)c2cccc3ccccc23)c2cc(OCCCO)ccc2N1C(=O)Cc1ccc(OC)cc1` (stereo partly specified): -0.424. The same measure for `CCOc1cc(C(O)C2C=CC3C(=O)N(c4ccccc4)C(=O)C3N2Nc2ccccc2F)ccc1O` (stereo unspecified): 0.182.

Molecule `C=CCC(OC(C)=O)[C@@H]1[C@@H](N(Cc2cc3ccccc3o2)C(=O)c2cccc3ccccc23)c2cc(OCCCO)ccc2N1C(=O)c1ccc2ccccc2n1` (stereo partly specified) gave a composite z-score of -0.153. The same measure for `COc1ccc(C(O)C2C=CC3C(=O)N(C)C(=O)C3N2N(c2ccccc2)c2ccccc2)cc1` (stereo unspecified): 0.531; for `O=C1O[C@@H](c2ccccc2)[C@@H](c2ccccc2)N2[C@@H](c3ccc(OCCO)cc3)[C@]3(C(=O)Nc4ccc(C#CC5(O)CCCCCC5)cc43)[C@@H](C(=O)Nc3nc4ccccc4s3)[C@H]12`: 1.6; for `COCCOC(=O)N1C(=O)[C@@]2(c3cc(C#CCCO)ccc31)[C@H](C(N)=O)[C@H]1C(=O)O[C@H](c3ccccc3)[C@H](c3ccccc3)N1[C@@H]2c1ccccc1OCCO`: 1.03. The molecule `CC1CC/C=C\[C@H]2OC34C=CCN(C(C)(C)C)C(=O)[C@H]3N(CCCO)C(=O)[C@@H]4C2C(=O)O1` (stereo partly specified) yielded a composite z-score of -0.128. The same measure for `COc1ccc([Si](C)(C)[C@H]2[C@H](CC(=O)N3Cc4ccccc4C[C@H]3CO)O[C@@]3(C(=O)N(C)c4ccccc43)[C@@H]2C)cc1`: 0.125; for `Cc1ccc(S[C@]2(C(=O)NCCCN(C)C)CC(=O)N(C3Cc4ccccc4C3)[C@@H]2c2ccc(CO)cc2I)cc1`: 0.0811.

As for `O=C1O[C@H](c2ccccc2)[C@H](c2ccccc2)N2[C@H]1[C@@H](C(=O)N1CCN(c3ncccn3)CC1)[C@]1(C(=O)Nc3ccc(C#CCCO)cc31)[C@H]2c1ccc(O)cc1`, the composite z-score was determined as 0.562. As to `[N-]=[N+]=Nc1ccccc1C[C@]1(C(=O)N2CCOCC2)N=C(c2ccc(OCCCO)cc2)O[C@H]1c1ccccc1N=[N+]=[N-]`, the composite z-score amounted to 1.5. The same measure for `COc1ccc(C(=O)Nc2ccc(CN3C(=O)[C@@]4(O[C@@H](CCn5cc(CCO)nn5)[C@H]([Si](C)(C)c5ccc(OC)cc5)[C@H]4C)c4ccccc43)cc2)cc1`: -0.0429; for `NC(=O)NCC#Cc1ccc2c(c1)[C@]1(C(=O)N2)[C@H](c2ccc(OCCO)cc2)N2[C@H](c3ccccc3)[C@H](c3ccccc3)OC(=O)[C@H]2[C@@H]1C(=O)NC[C@H](O)c1ccccc1`: 0.0317; for `O=C1[C@H]2C=C(I)[C@H](C[C@@H]2c2ccccc2)[C@@]12CO2`: -0.68. Turning to `CC(C)NC(=O)[C@@H]1c2ccccc2C(=O)N(Cc2ccc(OC(F)(F)F)cc2)[C@H]1c1ccc(CO)cc1`, the composite z-score stood at 0.1. The value for `COc1ccc([Si](C)(C)[C@H]2[C@H](CC(=O)N3Cc4ccccc4C[C@H]3CO)O[C@@]3(C(=O)N(c4ccccc4)c4ccccc43)[C@@H]2C)cc1` was 0.392. Regarding `CC(C)(C)N1CC=CC23O[C@@H]4/C=C\CCCOC(=O)C4[C@H]2C(=O)N(CCCO)[C@@H]3C1=O` (stereo partly specified), the composite z-score is -0.71. The value for `O=C1C2C=CC(C(O)c3ccc([N+](=O)[O-])cc3)N(Nc3ccccc3F)C2C(=O)N1c1ccccc1` (stereo unspecified) was 0.865; that for `COc1ccccc1CN1C(=O)c2ccccc2[C@](Cc2ccccc2I)(C(=O)NCC(C)C)[C@@H]1c1ccc(CO)cc1` was -0.313.

Turning to `C=C(CCCC)/C(=C/C[C@H](OC(=O)c1ccncc1)c1ccc(OCCO)cc1)c1cnc2ccccc2c1`, the composite z-score stood at 0.679.

The molecule `CCCC[C@H]1C[C@@H]1[C@@H]1N(C(C)=O)[C@H](c2cccc(OC)c2)CC12CC2` showed a composite z-score of 1.03.

Consider `O=C1O[C@H](Cc2ccccc2)[C@@H]2[C@H]3C=CCCC=C3CN2[C@H]1Cc1ccc(O)cc1`, for which the composite z-score is -0.342. The value for `COCCOC(=O)N1C(=O)[C@@]2(c3cc(C#CCC(C(=O)OC)C(=O)OC)ccc31)[C@H](C(=O)Nc1nc3ccccc3s1)[C@H]1C(=O)O[C@H](c3ccccc3)[C@H](c3ccccc3)N1[C@@H]2c1ccc(OCCO)cc1` was 1.34.

The molecule `CCCCCCc1nc(Cc2cc(OC)c(OC)c(OC)c2)cc2c1[Si](C(C)C)(C(C)C)O[C@H]2c1ccccc1` showed a composite z-score of -0.0875. Take `COC(=O)c1cccc([C@H]2OC(=CC(=O)OC(C)C)C[C@@H](c3cccc(C(=O)OC)c3)O2)c1`: the composite z-score came out at 1.36.

Molecule `C=CC[C@]1(C(=O)NCC(O)CO)COC(c2ccc(OCCCO)cc2)=N1` (stereo partly specified) gave a composite z-score of -0.189. The molecule `COC(=O)[C@@]1(Cc2ccccc2)[C@H]2c3cc(C(=O)N(C)C)n(Cc4ccc(C(F)(F)F)nc4)c3C[C@H]2CN1C(=O)c1ccccc1` registered a composite z-score of 1.9.

For `CCCNC(=O)[C@@]1(c2ccc([N+](=O)[O-])cc2)CC(=O)N(C(C)C)[C@@H]1c1ccc(CO)cc1`, the composite z-score is -0.168.

With `C[C@@H]1NC(=O)C([C@@H](C)OCc2ccccc2)NC(=O)[C@@]23C(=O)N[C@@H](Cc4ccccc4)C2[C@H](C)[C@@]2(C)O[C@H]2C3/C=C/C/C=C\CNC1=O` (stereo partly specified), the composite z-score was -1.17. The same measure for `CCOC(=O)C1=C[C@@H](C(C)(C)C)N(S(=O)(=O)c2ccc(C)cc2)[C@H]1c1ccc(C#N)cc1`: 1.37.

(Values after PubChem BioAssay.)
